Source: the supplement of paper PMC11732987, “Enantioselective OTUD7B fragment discovery through chemoproteomics screening and high-throughput optimisation” (Communications Chemistry, 2025)

What was measured:
Assay in all cases: log2 ratio of Biotin-Ahx-Ub-VS probe labelling (fragment/DMSO); higher = less target engagement (more negative = stronger competition), active = hit call of the paper (q ≤ 0.05, log2 ratio ≤ -1)
Conditions in all cases: compound concentration: 200 uM; treatment time: 3 h
[1] = molecular target: USP34 (UniProt Q70CQ2)
Method in brief: (§1)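 Global-median-normalised Spectronaut label-free quantities were compared by unpaired t-test, and values are average log2 ratios of fragment over vehicle. Only proteins with ≥2 unique peptides were used. HEK293T lysate (495 µg per sample) was treated in triplicate with fragment at 200 µM or vehicle for 3 h and then with Biotin-Ahx-Ub-VS at 0.5 µM final for 1 h. Labelled DUBs were then NeutrAvidin-enriched, digested with LysC and trypsin, and run by diaPASEF LC-MS/MS.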

[2] = molecular target: T1, USP36 (UniProt Q9P275)
T1 sequence (whole entry): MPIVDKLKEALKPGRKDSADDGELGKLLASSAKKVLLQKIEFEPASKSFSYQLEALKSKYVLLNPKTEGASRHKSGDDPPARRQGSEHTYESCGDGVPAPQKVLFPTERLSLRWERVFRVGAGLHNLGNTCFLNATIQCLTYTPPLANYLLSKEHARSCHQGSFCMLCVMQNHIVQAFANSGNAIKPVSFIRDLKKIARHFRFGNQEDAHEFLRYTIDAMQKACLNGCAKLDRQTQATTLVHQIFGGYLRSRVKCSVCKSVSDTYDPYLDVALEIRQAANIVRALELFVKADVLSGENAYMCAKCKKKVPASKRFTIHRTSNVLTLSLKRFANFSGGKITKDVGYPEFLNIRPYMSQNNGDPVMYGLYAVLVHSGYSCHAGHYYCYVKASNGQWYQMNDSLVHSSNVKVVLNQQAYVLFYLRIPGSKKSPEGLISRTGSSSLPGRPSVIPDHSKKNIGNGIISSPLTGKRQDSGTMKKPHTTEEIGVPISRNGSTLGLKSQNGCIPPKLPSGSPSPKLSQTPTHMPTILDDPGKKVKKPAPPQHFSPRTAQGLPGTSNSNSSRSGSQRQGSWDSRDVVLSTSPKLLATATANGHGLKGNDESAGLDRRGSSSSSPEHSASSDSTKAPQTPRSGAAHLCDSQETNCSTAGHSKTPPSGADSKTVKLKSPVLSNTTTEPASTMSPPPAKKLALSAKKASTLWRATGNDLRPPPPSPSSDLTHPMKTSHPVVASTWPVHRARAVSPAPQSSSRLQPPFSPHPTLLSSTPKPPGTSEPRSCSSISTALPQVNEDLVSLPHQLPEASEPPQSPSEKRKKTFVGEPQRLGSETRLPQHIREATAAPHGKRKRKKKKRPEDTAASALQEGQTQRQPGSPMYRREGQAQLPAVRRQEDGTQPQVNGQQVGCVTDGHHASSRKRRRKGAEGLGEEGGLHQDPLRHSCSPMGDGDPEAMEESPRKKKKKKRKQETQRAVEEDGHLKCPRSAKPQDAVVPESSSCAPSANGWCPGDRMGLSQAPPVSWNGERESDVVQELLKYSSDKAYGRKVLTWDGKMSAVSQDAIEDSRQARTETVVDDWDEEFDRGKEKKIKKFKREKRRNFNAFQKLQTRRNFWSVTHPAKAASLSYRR
Method in brief: as §1

[3] = molecular target: T2, USP38 (UniProt Q8NB14)
T2 sequence (whole entry): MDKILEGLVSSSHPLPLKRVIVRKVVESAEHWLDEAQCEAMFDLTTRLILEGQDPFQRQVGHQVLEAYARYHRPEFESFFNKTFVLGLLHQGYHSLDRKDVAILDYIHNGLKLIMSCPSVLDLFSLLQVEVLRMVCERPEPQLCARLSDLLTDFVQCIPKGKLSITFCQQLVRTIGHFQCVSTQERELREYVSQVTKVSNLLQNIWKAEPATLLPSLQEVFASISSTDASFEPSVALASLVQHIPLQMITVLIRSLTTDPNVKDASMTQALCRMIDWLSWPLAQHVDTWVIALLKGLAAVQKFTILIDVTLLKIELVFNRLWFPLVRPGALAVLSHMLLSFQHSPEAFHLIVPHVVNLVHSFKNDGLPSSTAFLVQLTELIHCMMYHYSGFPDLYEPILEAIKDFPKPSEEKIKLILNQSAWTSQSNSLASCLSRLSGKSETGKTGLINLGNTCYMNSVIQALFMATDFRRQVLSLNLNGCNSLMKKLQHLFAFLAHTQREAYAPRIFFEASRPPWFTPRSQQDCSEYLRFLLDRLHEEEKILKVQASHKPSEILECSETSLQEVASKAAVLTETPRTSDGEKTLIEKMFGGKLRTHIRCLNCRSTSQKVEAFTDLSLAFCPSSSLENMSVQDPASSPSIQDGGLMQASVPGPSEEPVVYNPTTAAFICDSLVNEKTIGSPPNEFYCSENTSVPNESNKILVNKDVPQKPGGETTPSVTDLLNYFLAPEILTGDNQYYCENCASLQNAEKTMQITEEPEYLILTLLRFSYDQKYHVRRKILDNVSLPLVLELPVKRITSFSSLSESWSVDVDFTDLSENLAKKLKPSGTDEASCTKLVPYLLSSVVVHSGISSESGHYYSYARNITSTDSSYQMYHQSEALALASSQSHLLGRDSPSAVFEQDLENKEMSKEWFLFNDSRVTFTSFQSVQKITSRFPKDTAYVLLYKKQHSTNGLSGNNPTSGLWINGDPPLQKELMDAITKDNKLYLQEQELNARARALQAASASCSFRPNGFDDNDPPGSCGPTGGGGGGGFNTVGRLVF
Method in brief: as §1

[4] = molecular target: T3, USP39 (UniProt Q53GS9)
T3 sequence (whole entry): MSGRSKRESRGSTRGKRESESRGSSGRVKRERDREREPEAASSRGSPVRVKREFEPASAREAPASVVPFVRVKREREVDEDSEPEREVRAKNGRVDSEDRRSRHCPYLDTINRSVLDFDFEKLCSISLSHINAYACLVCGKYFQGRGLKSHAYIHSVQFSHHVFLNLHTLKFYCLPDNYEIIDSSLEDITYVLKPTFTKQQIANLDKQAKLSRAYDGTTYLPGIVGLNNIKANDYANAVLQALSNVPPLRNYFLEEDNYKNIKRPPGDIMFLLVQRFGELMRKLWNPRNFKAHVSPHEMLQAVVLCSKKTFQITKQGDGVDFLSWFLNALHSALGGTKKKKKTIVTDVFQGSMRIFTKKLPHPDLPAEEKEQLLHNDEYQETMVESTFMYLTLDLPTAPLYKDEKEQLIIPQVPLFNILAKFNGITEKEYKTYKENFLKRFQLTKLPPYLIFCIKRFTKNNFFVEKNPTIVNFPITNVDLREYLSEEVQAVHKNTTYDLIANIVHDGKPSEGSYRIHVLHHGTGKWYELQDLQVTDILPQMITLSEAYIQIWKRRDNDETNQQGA
Method in brief: as §1

[5] = molecular target: T4, USP4 (UniProt Q13107)
T4 sequence (whole entry): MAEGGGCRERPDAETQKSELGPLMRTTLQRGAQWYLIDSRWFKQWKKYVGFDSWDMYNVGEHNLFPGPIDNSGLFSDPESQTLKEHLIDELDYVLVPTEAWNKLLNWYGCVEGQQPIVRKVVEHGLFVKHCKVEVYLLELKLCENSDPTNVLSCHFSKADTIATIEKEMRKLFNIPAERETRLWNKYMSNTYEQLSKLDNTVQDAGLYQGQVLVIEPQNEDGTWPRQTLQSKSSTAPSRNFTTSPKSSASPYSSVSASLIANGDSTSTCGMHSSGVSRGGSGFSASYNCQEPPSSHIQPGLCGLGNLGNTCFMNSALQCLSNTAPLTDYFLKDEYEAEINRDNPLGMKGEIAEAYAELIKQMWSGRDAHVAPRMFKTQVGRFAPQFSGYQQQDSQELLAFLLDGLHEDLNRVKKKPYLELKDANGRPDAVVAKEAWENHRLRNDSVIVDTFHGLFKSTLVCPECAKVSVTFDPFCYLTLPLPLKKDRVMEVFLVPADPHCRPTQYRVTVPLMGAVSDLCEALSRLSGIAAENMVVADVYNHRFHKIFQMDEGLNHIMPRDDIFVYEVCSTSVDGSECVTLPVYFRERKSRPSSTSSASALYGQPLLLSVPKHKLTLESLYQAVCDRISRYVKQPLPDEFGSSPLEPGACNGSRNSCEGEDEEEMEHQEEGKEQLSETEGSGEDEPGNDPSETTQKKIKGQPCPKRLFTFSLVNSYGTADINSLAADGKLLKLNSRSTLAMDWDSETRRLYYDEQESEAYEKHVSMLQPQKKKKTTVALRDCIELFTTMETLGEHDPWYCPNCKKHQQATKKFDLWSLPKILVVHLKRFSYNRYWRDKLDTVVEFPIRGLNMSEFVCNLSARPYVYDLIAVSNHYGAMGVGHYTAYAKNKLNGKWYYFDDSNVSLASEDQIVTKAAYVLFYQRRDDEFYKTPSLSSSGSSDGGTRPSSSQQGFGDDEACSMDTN
Method in brief: as §1

Measured: log2 ratio of Biotin-Ahx-Ub-VS probe labelling

USP34, sequence (Q70CQ2 whole entry, the tested form may be a part): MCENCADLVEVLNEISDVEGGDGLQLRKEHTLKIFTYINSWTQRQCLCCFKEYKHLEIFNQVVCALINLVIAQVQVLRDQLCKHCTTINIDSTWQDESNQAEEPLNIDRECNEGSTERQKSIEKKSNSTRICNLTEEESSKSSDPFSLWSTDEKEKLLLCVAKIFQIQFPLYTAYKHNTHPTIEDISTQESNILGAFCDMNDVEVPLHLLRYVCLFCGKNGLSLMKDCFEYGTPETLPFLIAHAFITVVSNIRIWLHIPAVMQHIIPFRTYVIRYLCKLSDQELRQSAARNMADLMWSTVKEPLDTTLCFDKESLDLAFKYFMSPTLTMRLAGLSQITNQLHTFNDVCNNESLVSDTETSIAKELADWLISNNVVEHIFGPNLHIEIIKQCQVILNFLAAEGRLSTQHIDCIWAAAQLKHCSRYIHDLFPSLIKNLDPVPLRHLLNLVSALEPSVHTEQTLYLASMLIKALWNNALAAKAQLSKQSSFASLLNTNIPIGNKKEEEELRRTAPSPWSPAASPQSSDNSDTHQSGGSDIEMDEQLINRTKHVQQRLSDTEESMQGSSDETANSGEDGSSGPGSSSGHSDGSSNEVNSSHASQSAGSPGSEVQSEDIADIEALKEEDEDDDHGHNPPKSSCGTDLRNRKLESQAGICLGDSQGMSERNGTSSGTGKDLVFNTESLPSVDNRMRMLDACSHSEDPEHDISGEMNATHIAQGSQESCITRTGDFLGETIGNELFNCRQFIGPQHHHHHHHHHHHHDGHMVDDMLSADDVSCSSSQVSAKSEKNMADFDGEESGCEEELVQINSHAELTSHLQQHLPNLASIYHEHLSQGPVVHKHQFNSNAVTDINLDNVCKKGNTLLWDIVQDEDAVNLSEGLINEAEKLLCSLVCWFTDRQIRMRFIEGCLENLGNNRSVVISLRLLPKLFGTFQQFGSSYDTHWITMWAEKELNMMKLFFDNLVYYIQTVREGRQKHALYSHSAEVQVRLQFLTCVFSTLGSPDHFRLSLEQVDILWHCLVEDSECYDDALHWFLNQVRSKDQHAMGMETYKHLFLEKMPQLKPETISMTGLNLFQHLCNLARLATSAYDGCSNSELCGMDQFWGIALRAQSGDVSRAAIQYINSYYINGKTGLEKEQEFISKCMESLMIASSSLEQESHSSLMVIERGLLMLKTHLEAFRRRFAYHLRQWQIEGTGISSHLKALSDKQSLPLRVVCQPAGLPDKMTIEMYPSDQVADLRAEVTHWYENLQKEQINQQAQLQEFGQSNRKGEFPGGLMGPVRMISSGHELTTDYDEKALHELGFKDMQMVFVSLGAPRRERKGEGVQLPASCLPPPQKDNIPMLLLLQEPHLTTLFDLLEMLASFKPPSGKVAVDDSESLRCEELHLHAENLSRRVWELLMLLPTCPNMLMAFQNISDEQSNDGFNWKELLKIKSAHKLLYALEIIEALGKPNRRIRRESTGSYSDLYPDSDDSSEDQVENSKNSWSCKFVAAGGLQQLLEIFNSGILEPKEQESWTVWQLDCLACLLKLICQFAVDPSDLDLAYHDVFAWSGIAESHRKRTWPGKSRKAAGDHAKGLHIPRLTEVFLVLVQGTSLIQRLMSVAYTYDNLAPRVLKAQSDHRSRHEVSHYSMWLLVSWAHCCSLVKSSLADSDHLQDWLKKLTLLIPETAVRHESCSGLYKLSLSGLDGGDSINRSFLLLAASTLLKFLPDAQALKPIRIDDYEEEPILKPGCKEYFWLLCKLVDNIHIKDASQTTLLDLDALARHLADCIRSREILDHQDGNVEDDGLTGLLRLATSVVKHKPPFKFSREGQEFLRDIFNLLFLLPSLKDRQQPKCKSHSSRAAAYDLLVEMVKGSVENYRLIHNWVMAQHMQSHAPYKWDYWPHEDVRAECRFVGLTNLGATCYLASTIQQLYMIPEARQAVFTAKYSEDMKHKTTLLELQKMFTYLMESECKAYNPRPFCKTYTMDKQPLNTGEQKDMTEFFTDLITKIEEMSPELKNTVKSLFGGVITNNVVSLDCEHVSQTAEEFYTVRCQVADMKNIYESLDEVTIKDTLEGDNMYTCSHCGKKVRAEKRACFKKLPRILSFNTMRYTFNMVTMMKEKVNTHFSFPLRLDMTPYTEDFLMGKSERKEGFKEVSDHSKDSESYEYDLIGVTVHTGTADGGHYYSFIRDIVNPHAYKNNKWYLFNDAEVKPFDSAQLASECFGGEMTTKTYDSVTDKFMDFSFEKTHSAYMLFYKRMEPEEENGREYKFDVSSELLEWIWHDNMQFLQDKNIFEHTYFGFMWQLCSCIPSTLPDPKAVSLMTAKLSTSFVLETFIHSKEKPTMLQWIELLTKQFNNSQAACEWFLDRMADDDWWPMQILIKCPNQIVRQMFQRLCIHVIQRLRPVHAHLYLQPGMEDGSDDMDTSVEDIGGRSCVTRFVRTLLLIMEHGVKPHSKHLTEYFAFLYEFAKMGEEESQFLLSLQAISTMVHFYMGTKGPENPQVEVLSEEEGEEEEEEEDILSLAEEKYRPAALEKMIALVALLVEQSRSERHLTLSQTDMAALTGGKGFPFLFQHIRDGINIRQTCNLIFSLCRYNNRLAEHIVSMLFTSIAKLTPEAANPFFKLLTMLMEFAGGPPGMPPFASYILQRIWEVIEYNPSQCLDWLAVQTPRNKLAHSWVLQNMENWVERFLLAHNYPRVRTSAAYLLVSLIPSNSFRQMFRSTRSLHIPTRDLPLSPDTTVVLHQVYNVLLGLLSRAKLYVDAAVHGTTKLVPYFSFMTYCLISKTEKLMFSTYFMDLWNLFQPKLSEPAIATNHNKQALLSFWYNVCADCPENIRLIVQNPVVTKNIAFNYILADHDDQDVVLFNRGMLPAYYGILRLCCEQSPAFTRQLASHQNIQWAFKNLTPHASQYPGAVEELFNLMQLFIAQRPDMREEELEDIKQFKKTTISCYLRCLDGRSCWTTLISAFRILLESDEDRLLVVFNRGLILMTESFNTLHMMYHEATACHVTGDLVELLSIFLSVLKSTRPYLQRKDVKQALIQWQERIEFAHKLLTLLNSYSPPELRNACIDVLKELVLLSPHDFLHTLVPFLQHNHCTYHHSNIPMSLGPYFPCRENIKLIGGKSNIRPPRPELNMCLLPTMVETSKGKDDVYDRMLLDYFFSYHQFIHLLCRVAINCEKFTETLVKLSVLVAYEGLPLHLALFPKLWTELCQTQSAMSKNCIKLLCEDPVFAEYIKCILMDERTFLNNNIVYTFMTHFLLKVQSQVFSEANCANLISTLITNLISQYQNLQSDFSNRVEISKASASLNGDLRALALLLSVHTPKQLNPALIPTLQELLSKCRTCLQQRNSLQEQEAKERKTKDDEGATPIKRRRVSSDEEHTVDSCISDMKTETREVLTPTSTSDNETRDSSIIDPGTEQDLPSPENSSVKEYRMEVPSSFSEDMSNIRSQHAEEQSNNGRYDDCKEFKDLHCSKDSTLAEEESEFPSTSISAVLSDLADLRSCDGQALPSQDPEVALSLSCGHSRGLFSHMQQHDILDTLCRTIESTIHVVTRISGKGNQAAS

CC1(NC(=O)CCl)CCS(=O)(=O)C1 (stereo not given)
inactive: [1] -0.257 | [2] -0.302 | [3] -0.653 | [4] -0.0411 | [5] -0.424
